# Source: ChEMBL document CHEMBL3988442, “University of Dundee, Small-Polar-MMV Screening Library” (2021)
# Screen size: about 69,000 compounds; about 1,000 (1.4%) showed an effect of 50% or more. For the sample, strong results were picked, then their nearest neighbours and some compounds at random.
# System: Leishmania donovani
# Assay: Leishmania intramacrophage assay
# Format: functional, organism-based
# Set-up: scale not given: in the data most compounds retested in dose-response had high values
compound,measurement,setting,value
CCS(=O)(=O)c1ccc(N2CCC(NC(=O)CC3CCCC3)CC2)cc1,Percent Effect,"30.3 µM, […]",22.19%
CCS(=O)(=O)c1ccc(N2CCC(N)CC2)cc1,Percent Effect,"30.3 µM, […]",63.99%
CCS(=O)(=O)c1ccc(N2CCC(NC(C)=O)CC2)cc1,Percent Effect,"30 µM, 30.03 µM",-2.976%
CCNC(=O)NC1CCN(c2ccc(S(=O)(=O)CC)cc2)CC1,Percent Effect,"30.3 µM, […]",12.14%
CCS(=O)(=O)c1ccc(N2CCC(NC(=O)C(C)SC)CC2)cc1 (centres undefined),Percent Effect,"30.3 µM, […]",27.86%
CCS(=O)(=O)c1ccc(N2CCC(NC(=O)CCC(C)C)CC2)cc1,Percent Effect,"30 µM, 30.03 µM",63.78%
CC(=O)NCCNCc1cn(CCN2CCSCC2)nc1C,Percent Effect,"30.3 µM, […]",28.55%
CN1C[C@H]2CN(Cc3cccc(OC(F)(F)F)c3)CCN2C1=O,Percent Effect,"30.3 µM, […]",-1.989%
O=C(Cc1cc2c(cc1Br)OCCO2)NC1CCS(=O)(=O)C1 (centres undefined),Percent Effect,"30.3 µM, […]",5.517%
CC(=O)c1ccc(C(=O)N2C[C@@H]3CC[C@H](C2)N(Cc2ccccc2)C3)s1,Percent Effect,"30.3 µM, […]",9.144%
COc1cc(F)cc(CNC(=O)Nc2ccn(CC(F)F)n2)c1,Percent Effect,"30.3 µM, […]",16%
NCC1Cc2cc(-c3cncc(C(=O)N4CCOCC4)n3)cc(Cl)c2O1 (centres undefined),Percent Effect,"30.3 µM, […]",7.347%
Cc1cc2c(c(-c3c[nH]c(C)n3)c1)OC(CN)C2 (centres undefined),Percent Effect,"30.3 µM, […]",38.87%
NCC1Cc2cc(Cl)cc(-c3cncc(C(=O)N4CCCCC4)n3)c2O1 (centres undefined),Percent Effect,"30.3 µM, […]",74.83%
Cc1cc2c(c(-c3cncc(C(=O)N4CCCC4)n3)c1)OC(CN)C2 (centres undefined),Percent Effect,"30.3 µM, […]",74.06%
Cc1cc2c(c(-c3cnccn3)c1)OC(CN)C2 (centres undefined),Percent Effect,"30.3 µM, […]",26.74%
NCC1Cc2cc(-c3cncc(C(=O)N4CCCCC4)n3)cc(F)c2O1 (centres undefined),Percent Effect,"30.3 µM, […]",-28.1%
CC(C)n1cc(N2CC(C(=O)N3CCN(C)CC3)CC2=O)cn1 (centres undefined),Percent Effect,"30.3 µM, […]",26.64%
O=C(c1cncc(Br)c1)N1CCCc2ccc(F)cc21,Percent Effect,"30.3 µM, […]",14.67%
CCc1c(C)nn(CC(=O)NC(C(=O)O)c2c(C)n[nH]c2C)c1C (centres undefined),Percent Effect,"30.3 µM, […]",12.75%
Cc1ccc(CN(C)Cc2cc(C3CC3)[nH]n2)c(O)n1,Percent Effect,"30.3 µM, […]",5.894%
Cc1nn(C)cc1S(=O)(=O)N[C@@H]1CC[C@@H](n2ccnc2C)[C@@H]1O,Percent Effect,"30.3 µM, […]",-29.93%
CN1CCC/C1=N\S(=O)(=O)c1ccc(NC(=O)c2ccco2)cc1,Percent Effect,30 µM,-21.5%
CCNC(=O)[C@@H]1C[C@@H](NC(=O)c2cnc[nH]c2=O)CN1Cc1ccsc1,Percent Effect,"30.3 µM, […]",54.56%
CCNC(=O)[C@@H]1C[C@@H](NC(=O)c2cccnc2O)CN1Cc1ccsc1,Percent Effect,"30 µM, 30.03 µM",19.61%
CCNC(=O)[C@@H]1C[C@H](NC(=O)c2cncnc2C)CN1Cc1ccsc1,Percent Effect,"30.3 µM, […]",37.2%
CC(=O)Cn1ncc(N2CCOCC2)cc1=O,Percent Effect,"30.3 µM, […]",4.61%
CC(=O)Nc1ccc(CN2CCCC(c3cc4ncccc4[nH]3)C2)cc1 (centres undefined),Percent Effect,"30.3 µM, […]",40.95%
Fc1ccc(CN2CCCC(c3cc4ncccc4[nH]3)C2)cc1 (centres undefined),Percent Effect,"30.3 µM, […]",-0.4017%
CCOc1ccc(CN2CCCC(c3cc4ncccc4[nH]3)C2)cc1 (centres undefined),Percent Effect,"30.3 µM, […]",54.07%
O=C(CC1NC(N2CCc3ccccc32)=NC1=O)Nc1ccc(Cl)cc1 (centres undefined),Percent Effect,"30.3 µM, […]",9.68%
Cc1nc(O)cc(CCNc2nccc(CCC(F)(F)F)n2)n1,Percent Effect,"30.3 µM, […]",19.16%
CC(Cn1cccn1)NC(=O)N1CCN(Cc2ccsc2)CC1 (centres undefined),Percent Effect,"30.3 µM, […]",0.9675%
CC(Cn1ccnc1)NC(=O)N1CCN(Cc2ccsc2)CC1 (centres undefined),Percent Effect,30 µM,56.49%
CC(Cn1ccnc1)NC(=O)N1CCN(Cc2ccncc2)CC1 (centres undefined),Percent Effect,30 µM,-0.977%
CN1C(=O)CC(C(=O)O)C12CCN(c1ccc3c(n1)CCCC3)CC2 (centres undefined),Percent Effect,"30.3 µM, […]",21.03%
CCn1ncnc1C(C)NC(=O)C1CCN(C(C)C)CC1 (centres undefined),Percent Effect,"30 µM, 30.03 µM",5.618%
CCn1ncnc1C(C)NC(=O)C1CCN(C2CCCCC2)CC1 (centres undefined),Percent Effect,"30.3 µM, […]",10.97%
CCn1ncnc1C(C)NC(=O)C1CCN(C(=O)COC)CC1 (centres undefined),Percent Effect,"30 µM, 30.03 µM",54.19%
CC(=O)NC(C)(C)C(=O)Nc1ncc(Cc2ccc(C)c(F)c2)s1,Percent Effect,"30 µM, 30.03 µM",11.96%
Cc1nn(C)c(C)c1-c1ccnc(N(C)Cc2nc(C(C)C)no2)n1,Percent Effect,"30.3 µM, […]",52.75%
Cc1nn(C)c(C)c1-c1ccnc(N(C)Cc2noc(C(C)C)n2)n1,Percent Effect,"30.3 µM, […]",46.51%
Cc1nn(C)cc1-c1ccnc(N(C)Cc2noc(C(C)C)n2)n1,Percent Effect,"30.3 µM, […]",19.89%
CCc1nc(CN(C)C2CCN(CCC(=O)N3CCCCC3)C2)no1 (centres undefined),Percent Effect,"30.3 µM, […]",22.94%
Fc1cnc(N2CCn3cc(CNc4ccccn4)nc3C2)nc1.O=C(O)C(F)(F)F.O=C(O)C(F)(F)F,Percent Effect,"30 µM, 30.03 µM",-20.21%
O=C(Cc1ccc(F)cc1)N1CCn2cc(Cn3cccn3)nc2C1.O=C(O)C(F)(F)F,Percent Effect,"30 µM, 30.03 µM",-23.45%
O=C(O)C(F)(F)F.O=C(c1ccc[nH]1)N1CCn2cc(CN3CCCC3)nc2C1,Percent Effect,"30 µM, 30.03 µM",-3.456%
O=C(O)C(F)(F)F.O=C(c1ccc[nH]1)N1CCn2cc(Cn3cccn3)nc2C1,Percent Effect,"30.3 µM, […]",51.47%
CCn1ccnc1CN(C)c1cc(C2CCCNC2)nc(C)n1 (centres undefined),Percent Effect,"30.3 µM, […]",-6.202%
COc1ccccc1N1CC(NC(=O)Cn2cc(C(C)C)nn2)CC1=O (centres undefined),Percent Effect,"30.3 µM, […]",-4.218%
CC(NCc1ccc(OCC(N)=O)cc1)c1ccc(Cl)cc1.Cl (centres undefined),Percent Effect,"30.3 µM, […]",32.34%
COCCN1CCCCC12CC(=O)N(c1ccccc1OC)C2.O=C(O)C(F)(F)F (centres undefined),Percent Effect,"30.3 µM, […]",20.15%
Cc1cc(N2CCC(NCCOc3ccccc3)CC2)nc(C)n1,Percent Effect,"30.3 µM, […]",53.39%
Cn1cnc2c(-c3cccnc3)nc(C3CCN(S(C)(=O)=O)CC3)cc21,Percent Effect,"30.3 µM, […]",18.38%
CCOc1ccc(CN(C)C(=O)c2nc(N3CCCC3)ncc2Cl)cc1,Percent Effect,"30.3 µM, […]",58.99%
Cc1nn(C)c(C)c1-c1c(-c2ccccc2)ncn1[C@H](CO)C(=O)O,Percent Effect,"30.3 µM, […]",46.15%
COc1ccc2c(c1)OCC(Cc1ccc(C)nc1N)C2 (centres undefined),Percent Effect,"30.3 µM, […]",-0.8362%
Cc1nc(C(C)Nc2ncnc3c2CCNCC3)c(C)s1 (centres undefined),Percent Effect,"30.3 µM, […]",9.224%
O=C(O)C(F)(F)F.O=C(O)C(F)(F)F.c1ccc(O[C@H]2CO[C@@]3(CCN(Cc4ccc5c(c4)OCO5)C3)C2)nc1,Percent Effect,"30.3 µM, […]",57%
CCOCC1CN(C(=O)c2cscn2)Cc2cn(C)nc21.O=C(O)C(F)(F)F (centres undefined),Percent Effect,"30.3 µM, […]",-0.7565%
O=C(C1CCCO1)N1CCc2onc(-c3ccc(Cl)cc3)c2C1 (centres undefined),Percent Effect,"30.3 µM, […]",-19.46%
CN1CCOC(CNCC(=O)NCCC2=CCCCC2)C1 (centres undefined),Percent Effect,"30.3 µM, […]",0.5751%
CCN1C(=O)[C@H]2CN(Cc3cccnc3)C[C@H]2C12CCN(C(C)=O)CC2,Percent Effect,"30.3 µM, […]",4.627%
CCN1CCOCC12CCN(c1cnccn1)CC2.O=C(O)C(F)(F)F,Percent Effect,"30.3 µM, […]",19.49%
